# Screening results from PubChem BioAssay.
# Only some compounds are listed: those with a hit (about 12% of all), similar ones and a draw of the others.
# Lmaj promast: reduces viability of Leishmania major promastigotes; resazurin fluorescence viability; inhibition, % at 10 µM; hit rate 9% among 200,000; AID 1063; in the data active = inhibition above about 50%;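 note: promastigotes grown with compound for 44 hours at 28 °C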
# CHOP inh: CHOP inhibition in unfolded protein response | AID 2732 | inhibition, % at 10 µM | CHO-K1 CHOP-promoter luciferase, tunicamycin-induced, 15-18 h | hit rate 3.8% among 220,000;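 active = compounds that reduced the stress-induced luciferase reporter signal by more than about 70% of percent inhibition, limit read from the data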;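 note: 0% = tunicamycin plus vehicle and 100% = wells without tunicamycin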
# WT yeast gro inh: growth inhibition of WT yeast, mitochondrial fusion screen; mitochondrial fusion phenotypic screen, WT strain; inhibition, % at 10 µM; hit rate 2.1% among 190,000; AID 1362; in the data active = inhibition above about 58%; tested in S. cerevisiae
# Arbovirus anti: arbovirus infection inhibition; arbovirus infection cell-based antiviral screen; inhibition, % at 10 µM; hit rate 0.37% among 200,000; AID 1251; in the data active = inhibition above about 30%
# Lmaj promast 1uM: blocks Leishmania major promastigote growth at 1 uM, repeat screen. shares compounds with Lmaj promast. L. major promastigote growth, resazurin fluorescence, 48 h. inhibition, % at 1 µM. hit rate 13% among 1,100. AID 1258;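 active = inhibition above about 50% in both repeat tests, limit read from the data; inconclusive = one repeat under the set limit, the other over it; inactive = both repeats under the set limit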
# * marks the source's active call; other numbers are inactive results; u = inconclusive; x = not tested or not shown.
SMILES,Lmaj promast,CHOP inh,WT yeast gro inh,Arbovirus anti,others
c1ccc2c(c1)[nH]c1cnccc12,2.2,10.1,10.3,5.2,
Cc1cc(C)cc(N2C(=O)NC(=O)/C(=C\c3cc(C)n(C)c3C)C2=O)c1,1.1,9.7,-3.5,-4.4,
O=C(c1ccc(-c2ccccc2)c(F)c1)C1CCCN(CCO)C1 (stereo not drawn),99.3*,-10.5,25.1,-34.3,Lmaj promast 1uM=63.1*
Cn1nnc(CC[N+](C)(C)C)n1,x,-5.4,x,x,
CCC1(CC)C(=O)N(Cc2ccccc2)C(=O)N(Cc2ccccc2)C1=O,81.9*,-2.0,37.5,1.6,Lmaj promast 1uM=u
Cc1cccc(-n2c(-c3ccccc3)nc3ccccc3c2=O)n1,-5.6,14.3,-17.7,0.2,
CCOc1cc(C2NCc3ccccc3-n3cccc32)ccc1O (stereo not drawn),99.2*,-18.0,-10.4,7.2,Lmaj promast 1uM=-17.9
CCC12CN3CC(CC)(CN(C1)C3c1cccnc1)C2=O (stereo not drawn),0.6,-6.5,8.9,2.3,
CCC(=NCCC(c1ccccc1)c1ccccc1)c1c(O)[nH]c(=O)[nH]c1=O,71.8*,30.7,7.0,-12.2,
COc1ccc(NC(=O)c2cc([N+](=O)[O-])ccc2N2CCNCC2)cc1,-0.1,-1.6,3.1,7.1,
CCOC(=O)CC1=C(C(=O)OCC)C2(C(=O)N1CC(=O)OC)C(C#N)=C(N)Oc1ccccc12 (stereo not drawn),-4.1,18.6,66.1*,-5.0,
O=P(Oc1ccccc1)(Oc1ccccc1)c1ccccc1,x,10.1,x,x,
COc1ccc(N=Cc2c(O)n(Cc3cccs3)c(=O)[nH]c2=O)cc1,-1.0,81.4*,-1.3,-16.6,
O=C(c1cn(Cc2ccccc2)c2ccccc12)N1CCCCC1,10.6,0.1,-6.0,15.8,
COc1cc(C(=O)Nc2ccc(Br)cc2C(=O)c2ccccc2)cc(OC)c1OC,-5.1,-2.6,5.0,-16.9,
COc1ccccc1C(=O)C1CCCN(Cc2cnc(C)s2)C1 (stereo not drawn),5.5,15.8,-2.0,2.5,
O=C(COc1ccccc1)N1CCN(C/C=C/c2ccccc2)CC1,91.8*,6.0,4.1,2.5,
Clc1ccc(CNC2CN3CCC2CC3)cc1 (stereo not drawn),92.0*,-21.0,-8.3,3.7,
CCOC(=O)C1CCN(C=C2C(=O)N(C)C(=S)N(C)C2=O)CC1,28.1,11.8,-4.5,3.8,
CN1CCN(CC(=O)Nc2ccc([N+](=O)[O-])cc2C(=O)c2ccccc2)CC1,-0.3,15.6,11.3,-0.3,
CN1C[C@@H](CS(=O)(=O)N(C)C)C[C@@H]2c3cccc4c3c(cn4C)C[C@H]21,x,-4.5,x,x,
C[n+]1c(-c2ccccc2)cc(-c2ccc(Cl)cc2)cc1-c1ccccc1,99.2*,-0.9,6.7,11.9,
COc1ccccc1C1=NCc2nnc(C)n2-c2ccc(Cl)cc21,60.6*,-5.3,0.9,-2.2,Lmaj promast 1uM=-15.5
COC(=O)C1C(OC(=O)c2ccccc2)CC2CCC1N2C (stereo not drawn),-15.0,6.6,6.2,7.1,
CCOP(=O)(OCC)c1cc(CC)ccc1O,x,-25.1,x,x,
SMILES,Lmaj promast,CHOP inh,WT yeast gro inh,Arbovirus anti,others
CCOCCCNC(=O)C1c2cc(OC)c(OC)cc2C(=O)N2CCCCC12 (stereo not drawn),-2.9,-12.2,-0.7,-1.7,
O=C(COc1ccccc1)N1CCN(C2CCCC2)CC1,84.9*,-11.3,-10.0,1.4,
CCC(=O)N1CC(=O)Nc2ccc(Br)cc2C1c1ccccc1 (stereo not drawn),0.5,19.8,-11.7,-13.1,
Nc1c2c(nc3sc4c(c13)CCCCC4)CCCC2,92.8*,26.3,78.0,18.3,
CCOc1ccc(C(=O)OC2CC3CCC(C2)N3C)cc1 (stereo not drawn),72.4*,-10.4,12.7,-9.0,
CC1CCC(NCC(O)c2ccccc2)CC1 (stereo not drawn),71.2*,19.8,4.9,-0.3,
CC(C)Oc1cc(-n2c(=S)[nH]c3ccccc3c2=O)c(Cl)cc1Cl,5.1,82.6*,59.5*,-16.3,
O=c1[nH]c(=O)n(CCC2=CCCCC2)c(O)c1C=NC1CCN(Cc2ccccc2)CC1,83.0*,60.2,13.0,0.9,
Cc1ccc(-c2cc(-c3ccc(C)cc3)[n+](C)o2)cc1,100.2*,-11.2,2.0,10.3,Lmaj promast 1uM=98.6*
CCCCCc1nc2ccccc2c(=O)n1-c1ccccc1[N+](=O)[O-],50.9*,-4.1,33.8,1.8,
COc1ccc(CN2CCN(C(=O)COc3cccc(C)c3)CC2)c(OC)c1,62.2*,27.1,4.5,3.4,
Cn1cc2c([N+](=O)[O-])cc([N+](=O)[O-])cc2n1,99.7*,-26.1,13.7,-14.8,Lmaj promast 1uM=-3.8
CC(C)CC(NP(=O)(O)O[C@@H]1O[C@@H](C)[C@H](O)[C@@H](O)[C@H]1O)C(=O)NC(Cc1c[nH]c2ccccc12)C(=O)O (stereo partly drawn),x,-10.4,x,x,
c1ccc2c(CN3CCCCCC3)c[nH]c2c1,56.6*,-23.1,-17.4,6.6,
CN1CCc2nc3sc(C#N)c(N)c3c(-c3cccs3)c2C1,8.8,0.1,-14.2,32.1*,
COCCNC(=O)c1c(N)n(Cc2ccco2)c2nc3ccccc3nc12,54.9*,32.8,-5.1,5.1,
NCC(O)c1cc(O)c(O)cc1F (stereo not drawn),x,13.3,x,x,
COc1ccc(C(=O)OC2CC[C@@]3(C)C4CCC5[C@]6(O)CC(O)[C@@]7(O)C(CN8CC(C)CCC8[C@@]7(C)O)[C@]6(O)C[C@@]53O[C@]24O)cc1OC (stereo partly drawn),x,12.0,x,x,
O=C(C(Cc1ccccc1)NS(=O)(=O)c1ccc(F)cc1)N1CCC2(CC1)OCCO2 (stereo not drawn),0.8,-28.0,3.8,0.9,
O=C(COc1ccccc1)N1CCN(CC(O)COc2ccccc2)CC1 (stereo not drawn),18.1,25.3,7.9,12.2,
O=C1N(c2ccc(Cl)cc2)C(c2cccnc2)N2CCCN12 (stereo not drawn),69.4*,-2.4,1.6,-2.2,Lmaj promast 1uM=17.0
CC(C)(C)OC(=O)c1c(N)n(Cc2ccco2)c2nc3ccccc3nc12,35.2,10.6,1.7,-15.9,
Cc1nc2ccccc2c(=O)n1-c1ccc(Cl)cc1[N+](=O)[O-],-2.4,10.9,0.9,-1.1,
CCC1C2Cn3c(nc4ccccc43)C1N(C)O2 (stereo not drawn),x,-2.1,x,x,
CCCC1C(C#N)=C(N)Oc2c1c(=O)oc1ccccc21 (stereo not drawn),-8.3,31.2,-4.0,6.4,
SMILES,Lmaj promast,CHOP inh,WT yeast gro inh,Arbovirus anti,others
c1ccc2c(CCNCc3ccc4c(c3)OCO4)c[nH]c2c1,77.4*,-7.2,13.2,-26.8,
O=C(COc1ccc2ccccc2c1)N1CCN(C2CCN(Cc3ccccc3)CC2)CC1,92.2*,20.7,2.9,-5.0,
O=C1NC(=O)C(C(CC(=O)c2ccccc2)c2ccccc2)C(=O)N1 (stereo not drawn),-4.2,26.5,4.0,3.3,
CCCC(C)C1C(C#N)=C(N)Oc2c1c(=O)oc1ccccc21 (stereo not drawn),-0.5,76.4*,14.0,3.7,
CCc1c(C)nc(N)nc1N1N=C1SC(C(C)=O)C(C)=O,2.8,-10.2,-29.4,7.8,
CNCCc1c[nH]c2ccccc12,-3.7,-1.0,3.9,-0.7,
Cc1nn(Cc2ccccc2)c(C)c1C(=O)O,-3.9,11.0,-2.0,11.3,
CC(C)(O)[C@H]1O[C@H]2CC[C@@]3(C)[C@@](O)(CC[C@H]4Cc5c([nH]c6ccccc56)[C@@]43C)C2=CC1=O,94.3*,82.1*,74.5*,-29.9,Lmaj promast 1uM=14.3
